KCNH2 3.1 inh: blocks the human KCNH2 3.1 channel isoform | U2OS KCNH2 3.1, thallium flux FluxOr; active compounds read low | activity change, % (tested at about 1.8 µM) | 340,000 tested, 0.95% active | AID 720553;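 active = maximum activity change below -70%; inconclusive = maximum activity change from -70% to -50%; inactive = maximum activity change above -50%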;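 note: thallium influx rate constant from kinetic fluorescence after stimulation buffer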
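Steps: virus added to U2OS suspension (4 h, RT, dark); medium with 10% FBS added, cells plated, 37 C overnight; FluxOr/Red40 loading buffer 45 min RT; stimulation buffer, 2 min kinetic read; rate constant normalized.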
MBNL1 CUG block: inhibitors of human MBNL1 binding to CUG repeat RNA. 280,000 tested, 0.036% active. TR-FRET MBNL1-His/biotin-(CUG)12 binding, 665/545 ratio. Potency, µM (titrated, usually from 57.5 µM), usual class: inhibitors; active = well fitted inhibition curve with a large enough effect in the signal ratio, with a control signal flat, not every such curve was filed as active; inconclusive = small, poorly fitted or top-dose-only effect, or effect the other way, or a change in a side signal; inactive = no such curve, though single readings can be large or run the other way; the % refers to the signal ratio
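Compounds (final 92 nM to 58 uM) are added to His-tagged MBNL1 and biotin-(CUG)12, then terbium anti-His antibody and streptavidin-XL665 (5 nM final). After 60 min at room temperature, the 665/545 nm ratio is read.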
CBFb RUNX1 block: blocks binding between human CBF-beta and RUNX1; Q01196+Q13951; AlphaScreen CBFb-His/RUNX1-biotin binding, biochemical; Potency, µM (titrated, usually from 59.8 µM), most hits filed as inhibitors; 230,000 tested, under 10 active; AID 1477
Target sequence (Q01196 whole entry, looked up): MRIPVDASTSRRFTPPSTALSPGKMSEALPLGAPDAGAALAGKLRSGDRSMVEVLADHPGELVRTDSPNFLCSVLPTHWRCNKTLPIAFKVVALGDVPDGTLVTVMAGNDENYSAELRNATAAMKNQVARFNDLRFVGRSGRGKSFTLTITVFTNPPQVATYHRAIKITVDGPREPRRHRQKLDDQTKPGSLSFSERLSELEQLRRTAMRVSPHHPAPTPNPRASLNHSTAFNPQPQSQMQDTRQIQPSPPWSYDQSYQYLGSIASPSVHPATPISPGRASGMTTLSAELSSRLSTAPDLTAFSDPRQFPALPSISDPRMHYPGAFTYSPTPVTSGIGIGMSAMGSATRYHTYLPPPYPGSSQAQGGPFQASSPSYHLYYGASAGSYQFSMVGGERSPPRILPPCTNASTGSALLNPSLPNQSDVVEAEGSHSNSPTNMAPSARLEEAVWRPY
Target sequence (Q13951 whole entry, looked up): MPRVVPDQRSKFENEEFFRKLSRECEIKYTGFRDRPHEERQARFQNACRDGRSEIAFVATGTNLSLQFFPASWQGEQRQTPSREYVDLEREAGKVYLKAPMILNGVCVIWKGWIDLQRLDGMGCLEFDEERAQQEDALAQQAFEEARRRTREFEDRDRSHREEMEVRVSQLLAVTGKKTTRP
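Read-out: AlphaScreen. Format: His-CBF-beta with biotinylated RUNX1 (30 nM each) preincubated 20 min, compound 15 min, Ni-chelate plus streptavidin beads 90 min; room temperature throughout.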
KCNH2 WT inh: KCNH2 (human, wildtype) channel inhibition; AID 720551; activity change, % at 1.84 µM; 340,000 tested, 0.37% active; Q12809; U2OS, BacMam KCNH2, thallium flux FluxOr; active compounds read low;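 active = maximum activity change below -70%; inconclusive = maximum activity change between -70% and -50%; inactive = maximum activity change above -50%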
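U2OS cells transduced with wild-type KCNH2 virus are loaded with FluxOr dye for 45 min, and thallium flux is measured in kinetic reads before and after stimulation buffer. Rate constants are normalized to DMSO controls.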
PLK1 PBD block: PLK1 (human) polo-box domain binding inhibition; Potency, µM, actives largely listed as inhibitors; Plk1 PBD binding of FITC phosphopeptide, fluorescence polarization; P53350; 360,000 tested, 2.8% active; note: series mostly up to about 57 µM; nearly all actives have a fitted effect of over 65% in size
VDR inhibitor: inhibitors of human vitamin D receptor; 400,000 tested, 0.93% active; P11473; Potency, µM, actives largely listed as inhibitors; AID 504847; VDR-SRC2-3 peptide fluorescence polarization, 2 h
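Measured by FP: displacement of SRC2-3 coactivator peptide from VDR by library compounds, following a two-hour ambient incubation.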
VDR confirm: inhibits human vitamin D receptor, primary hit validation | shares compounds with VDR inhibitor | VDR-coactivator inhibition assay, qHTS confirmation | Potency, µM, actives largely listed as inhibitors | 840 tested, 89% active | AID 602199
VDR FP: blocks human VDR-coactivator binding in fluorescein assay; shares compounds with VDR inhibitor; VDR-coactivator binding, fluorescein fluorescence polarization; Potency, µM (top dose mostly 57.1 µM), most hits filed as inhibitors; 840 tested, 48% active; AID 602200
VDR bla reporter: inhibits human VDR in beta-lactamase reporter cells. shares compounds with VDR inhibitor. VDR beta-lactamase reporter cells, FRET ratio; cells co-treated with VDR agonist LG190178. Potency, µM (titrated, usually from 46.1 µM), usual class: inhibitors. 840 tested, 23% active
VDR viability: counter-screen for vitamin D receptor inhibitors: cytotoxicity. shares compounds with VDR inhibitor. cytotoxicity counter-screen, cell viability, qHTS. Potency, µM (doses to about 48.3 µM), hits mostly cytotoxic. 840 tested, 18% active. AID 602204; note: nearly all actives have a fitted effect of over 75% in size
Each line names hits and unclear results; the compound was inactive in the other large screens (follow-up assays come after a bar, where shown). Rows were chosen to be rich in hits. Some 3.8% of all compounds tested hit in one or more screens of this group. Unless noted, calls come from the whole dose curve; as a rule, active = well fitted curve in the direction sought with a large enough effect; inconclusive = small, poorly fitted or top-dose-only effect, or another doubt; inactive = no such curve, though single readings can be large; an effect the other way counts as inactive or inconclusive.

Cc1ccc(Cl)cc1NC(=O)c1cnn2c1NC(c1ccco1)CC2C(F)(F)F (stereo unspecified)	none
Cc1cc(C)n(-c2nc3ccccc3nc2N2CCN(c3cccc(C)c3C)CC2)n1	none (no result: KCNH2 3.1 inh, MBNL1 CUG block, CBFb RUNX1 block, KCNH2 WT inh, PLK1 PBD block)
N#CC1=C(N)C(C#N)(C#N)C(c2cccnc2)C2CN(C(=O)OCc3ccccc3)CC=C12 (stereo unspecified)	VDR inhibitor 20µM | VDR confirm 12 | VDR FP inconclusive | VDR bla reporter inactive | VDR viability inactive
CC1(C)Cc2c(C#N)c(N3CCN(C(=O)c4ccccc4)CC3)nc(Cc3ccccc3)c2CO1	none
CS(=O)(=O)Oc1ccc(Br)c2cccnc12	none
COc1ccc(C)cc1N1C(=N)/C(=C2/Nc3ccccc3S2)C(c2ccccc2)C1=O (stereo unspecified)	KCNH2 3.1 inh inconclusive, PLK1 PBD block inconclusive, VDR inhibitor inconclusive | VDR confirm 10 | VDR FP 8.9µM | VDR bla reporter inactive | VDR viability inactive
O=S(=O)(c1ccc(Cl)cc1)c1nc(-c2cccs2)oc1SCc1ccccc1F	none (no result: KCNH2 3.1 inh, MBNL1 CUG block, CBFb RUNX1 block, KCNH2 WT inh, PLK1 PBD block)
NS(=O)(=O)c1ccc(NC(=O)c2nc(S(=O)(=O)Cc3ccccc3F)ncc2Cl)cc1	none (no result: KCNH2 3.1 inh, MBNL1 CUG block, CBFb RUNX1 block, KCNH2 WT inh, PLK1 PBD block, VDR inhibitor) | VDR confirm 5 | VDR FP 3.5µM | VDR bla reporter inconclusive | VDR viability inactive
Cc1cc(C)cc(NC(=O)c2cn3c4c(ccc(Cl)c4c2=O)OC(C)C3)c1 (stereo unspecified)	none (no result: KCNH2 3.1 inh, MBNL1 CUG block, CBFb RUNX1 block, KCNH2 WT inh, PLK1 PBD block)
Oc1ccc(N=C/C=C/c2cccc(Br)c2)cc1-c1nc2ccccc2s1	CBFb RUNX1 block inconclusive, PLK1 PBD block inconclusive, VDR inhibitor inconclusive | VDR confirm 8.9 | VDR FP 22µM | VDR bla reporter 18µM | VDR viability inconclusive
CCc1ccc(/C=C/C(=O)c2ccc(S(=O)(=O)N(C)C)cc2)cc1	VDR inhibitor inconclusive | VDR confirm inconclusive | VDR FP 6.3µM | VDR bla reporter inactive | VDR viability inconclusive
Oc1c(C(c2ccccc2)N2CCOCC2)ccc2ccccc12 (stereo unspecified)	PLK1 PBD block 1.2µM, VDR inhibitor 20µM (no result: MBNL1 CUG block, CBFb RUNX1 block) | VDR confirm 4.7 | VDR FP 3.2µM | VDR bla reporter inactive | VDR viability inconclusive
Cc1cc(Cl)ccc1OCC(=O)N(Cc1sccc1C)C1CCS(=O)(=O)C1 (stereo unspecified)	none (no result: KCNH2 3.1 inh, MBNL1 CUG block, CBFb RUNX1 block, KCNH2 WT inh, PLK1 PBD block)
COc1ccc(Nc2nc(C)nc(N)c2S(=O)(=O)c2ccccc2)cc1	none (no result: KCNH2 3.1 inh, MBNL1 CUG block, CBFb RUNX1 block, KCNH2 WT inh, PLK1 PBD block)
CCOc1cc(/C=C\[N+](=O)[O-])ccc1OCC(=O)N1CCOCC1	PLK1 PBD block 21µM, VDR inhibitor 28µM | VDR confirm 27 | VDR FP inconclusive | VDR bla reporter inconclusive | VDR viability inconclusive
COc1ccc(/C=C2\C(=O)N(c3c(Cl)cc(Cl)cc3Cl)N=C2NC(=O)c2cccc([N+](=O)[O-])c2)cc1	PLK1 PBD block 0.75µM, VDR inhibitor inconclusive (no result: MBNL1 CUG block) | VDR confirm 2.8 | VDR FP 1.3µM | VDR bla reporter inconclusive | VDR viability inactive
Cc1ccc(NC(=O)c2nc(S(=O)(=O)Cc3ccccc3F)ncc2Cl)cc1	none (no result: KCNH2 3.1 inh, MBNL1 CUG block, CBFb RUNX1 block, KCNH2 WT inh, PLK1 PBD block, VDR inhibitor) | VDR confirm 1.6 | VDR FP 1.4µM | VDR bla reporter 16µM | VDR viability inconclusive
Cc1ccccc1Cn1nnc2c(=O)[nH]c(C3CCN(C(=O)c4ccccc4Cl)CC3)nc21	none (no result: KCNH2 3.1 inh, MBNL1 CUG block, CBFb RUNX1 block, KCNH2 WT inh, PLK1 PBD block)
Cc1ccc(NC(=O)c2c(C)nc3sc(C(=O)Nc4ccc(F)cc4)c(N)c3c2-c2ccc(Cl)cc2)c(C)c1	none (no result: KCNH2 3.1 inh, MBNL1 CUG block, CBFb RUNX1 block, KCNH2 WT inh, PLK1 PBD block)
Cc1cc2cc(CN(Cc3ccc4c(c3)OCO4)C(=O)c3cnccn3)c3nnnn3c2cc1C	none
